Experimental data from PubChem BioAssay (Tox21).
Active and inactive are the calls of the source. Where a call stands in place of a potency, no number is given. Calls come from the whole dose curve; as a rule, active = well fitted curve in the direction sought with a large enough effect in the repeat runs; inconclusive = weak or mixed curves; inactive = flat fitted curve, though single readings scatter.

Assay: qHTS assay to test for compound auto fluorescence at 460 nm (blue) in HEK293 cell free culture (AID 720681)
Settings: cell-free medium, autofluorescence 405/460 nm (blue); series mostly up to 91.3 µM; fluorescence, % of fluorescent control: at the top concentration
Excerpt: U.S. Tox21 Program National Center for Advancing Translational Sciences [NCATS] NIH Chemical Genomics Center [NCGC] U.S. Environmental Protection Agency [EPA] National Institutes of Environmental Health Sciences [NIEHS] National Toxicology Program [NTP] U.S. Food and Drug Administration [FDA] Tox21 Assay Overview: Compound auto fluorescence often interferes with screening of the compound library against various biological targets and signaling pathways. Some of these compounds may have fluorophoric properties. Such properties may interfere with the assay outputs resulting in false positives and/or negatives. To decrease such complications and ensure the compound activities are relevant in terms of biological response, the Tox21 10K compound library was screened for auto fluorescence. From the fluorophores used as reporter signals in our screening assays, the auto fluorescence equivalencies of compounds against three fluorophores have been evaluated: Triamterene, Fluorescein and Rose Bengal sodium for blue, green and red fluorescence, respectively. The fluorescence intensities were measured using Excitation/Emission wavelengths at 405/460nm, 485/535nm and 540/590nm for blue, green and red labels, respectively. This assay includes the blue fluorescence data.
Tox21 Assay Protocol Summary: 5 uL of culture medium (DMEM containing 10% FBS) per well was dispensed into black wall/clear bottom 1536-well plates using a Multidrop Combi Dispenser (ThermoFisher Scientific, Waltham, MA). After 23 nL compound or DMSO vehicle was transferred into assay plate by a pintool work station (Kalypsys, San Diego, CA), fluorescence intensities in the assay plates were measured by an Envision (PerkinElmer, Shelton, CT) plate reader using three labels for measuring blue, green and red fluorescence at […] 460, 535 and 590nm respectively.
Potency is the fitted concentration of half-maximal effect.

Row | SMILES | Potency | fluorescence, % of fluorescent control
1 | CN(C)CCCN1c2ccccc2Sc2ccc(Cl)cc21 | inactive | 
2 | O=C(O)CCCC(=O)O | inactive | 
3 | COc1ccc2nc(N)sc2c1 | inactive | 
4 | CC(=O)Oc1c(C)c(C)c2c(c1C)CC[C@@](C)(CCC[C@H](C)CCC[C@H](C)CCCC(C)C)O2 | inactive | 
5 | NCCN | inactive | 
6 | C=C[C@H]1CN2CC[C@H]1C[C@@H]2[C@@H](O)c1ccnc2ccc(OC)cc12 | inactive | 
7 | CN(Cc1cnc2nc(N)nc(N)c2n1)c1ccc(C(=O)N[C@@H](CCC(=O)O)C(=O)O)cc1 | 39.8 µM (active) | 
8 | Nc1ccc2c(O)cc(S(=O)(=O)O)cc2c1 |  | 8.28% (inactive)
9 | CC(=O)O[C@]1(C(C)=O)CC[C@H]2[C@@H]3C=C(Cl)C4=CC(=O)CC[C@]4(C)[C@H]3CC[C@@]21C | inactive | 
10 | COc1cc([C@H]2Oc3cc([C@H]4Oc5cc(O)cc(O)c5C(=O)[C@@H]4O)ccc3O[C@@H]2CO)ccc1O | inactive | 
11 | COc1ccc(C(=O)c2ccccc2O)c(O)c1 | inactive | 
12 | CCCCCC1C(=O)CCC1CC(=O)OC (stereo not given) | inactive | 
13 | Cc1ccc(C(C)(C)C)cc1 | inactive | 
14 | CC[C@]12CCCN3CCc4c(n(c5ccccc45)[C@@](O)(C(=O)OC)C1)[C@@H]32 | inactive | 
15 | CCCCCCCCCCCCCO | inactive | 
16 | C1CN(SSN2CCOCC2)CCO1 | inactive | 
17 | IC(I)I | inactive | 
18 | C=C[C@H]1CN2CC[C@H]1C[C@H]2[C@H](O)c1ccnc2ccc(OC)cc12 | inactive | 
19 | O=C(O)c1ccc(O)cc1 | inactive | 
20 | CCCCCC=O |  | -0.152% (inactive)

Row | SMILES | Potency | fluorescence, % of fluorescent control
21 | O=C1OC2(c3ccccc31)c1cc(I)c(O)c(I)c1Oc1c2cc(I)c(O)c1I | inactive | 
22 | Cc1ccc2c(c1)C(=O)OC2=O | inactive | 
23 | NC[C@H](O)c1ccc(O)c(O)c1 | inactive | 
24 | Cc1cccc(Nc2ccccc2C(=O)O)c1C | inactive | 
25 | Nc1cc(Cl)c(N)c(Cl)c1 | inactive | 
26 | CCCOCCO | inactive | 
27 | C=C[Si](OCCOC)(OCCOC)OCCOC | inactive | 
28 | OC[C@H]1O[C@@H]2O[C@H]3[C@H](O)[C@@H](O)[C@@H](O[C@H]4[C@H](O)[C@@H](O)[C@@H](O[C@H]5[C@H](O)[C@@H](O)[C@@H](O[C@H]6[C@H](O)[C@@H](O)[C@@H](O[C@H]7[C@H](O)[C@@H](O)[C@@H](O[C@H]1[C@H](O)[C@H]2O)O[C@@H]7CO)O[C@@H]6CO)O[C@@H]5CO)O[C@@H]4CO)O[C@@H]3CO | inactive | 
29 | CCO[Si](CCCNC(N)=O)(OCC)OCC | inactive | 
30 | Cc1ccc(C(C)(C)C)c(O)c1 | inactive | 
31 | CCCCCCC(C)O (stereo not given) | inactive | 
32 | OCCNCCO | inactive | 
33 | c1ccc2c(c1)ccc1cc3c(ccc4ccccc43)cc12 | inactive | 
34 | CC1(C)C(C=C(Cl)Cl)C1C(=O)OCc1cccc(Oc2ccccc2)c1 (stereo not given) | inactive | 
35 | CN1CCOCC1 | inactive | 
36 | COCCOCCOCCO | inactive | 
37 | Oc1c(Cl)ccc(Cl)c1Cl | inactive | 
38 | CCOC(=O)C(C)Oc1ccc(Oc2cnc3cc(Cl)ccc3n2)cc1 (stereo not given) | inactive | 
39 | C1COCCN1 | inactive | 
40 | c1ccc2c(c1)[nH]c1ccccc12 | inactive | 
